Source: PubChem BioAssay
RMI FANCM FP: disruptors of RMI1/RMI2 association with MM2 peptide – biochemical, fluorescence polarization, human, primary screen; RMI core complex with F-MM2 peptide; active compounds read low; FP signal (polarization) at 33 µM; 70,000 tested, 0.58% active; AID 1159607, 2016; in the data active = FP signal below about 40
Numbers without * were called inactive; ! = not confirmed by another sample. Shown is part of a subset that was picked to be rich in hits.

SMILES | RMI FANCM FP
CCOc1ccc(-c2cc(=O)n(CC(=O)c3ccccc3)cn2)cc1 | 61
O=C(CSC1=Nc2cccnc2Nc2ccccc21)N1CCN(c2ccccc2)CC1 | 46
O=S(=O)(Oc1ccc2nonc2c1)c1ccc(Cl)cc1Cl | 56
CCOc1ccc(N2C(=O)S/C(=C\C=C\c3ccco3)C2=O)cc1 | 54
CC1SC(=N)N(c2ncc(Cc3cccc(Cl)c3)s2)C1=O (configuration not stated) | 65
Cc1oc(-c2ccc(Cl)cc2)cc1C(=O)N1CCN(c2ncccc2C(F)(F)F)CC1 | 52
O=C(CCN1C(=O)/C(=C\c2ccccc2F)SC1=S)N1CCN(c2ccccc2)CC1 | 59
COc1c(C)cc(S(=O)(=O)Nc2ccc3c(c2)N(C(=O)c2cccs2)CC3)cc1C | 68
CC(C)(C)OC(=O)NNC(=O)c1ccccc1C(=O)O | 53
COc1ccc(NC2=CC(=O)C=CC2=O)cc1 | 30*
C=CC(=O)Oc1ccc(N2C(=O)c3cccc([N+](=O)[O-])c3C2=O)cc1 | 58
Cc1ccc(CNC(=O)C(=O)NCC2COC3(CCCC3)O2)cc1 (configuration not stated) | 59
COC(=O)c1ccc(C(=O)OC)c(NC(=O)c2cnc3sc(C)cn3c2=O)c1 | 52
Cc1onc(-c2ccccc2)c1C(=O)NNC(=O)C1CC1 | 61
CC(C)N1CCc2c(sc(NC(=O)c3ccc(S(=O)(=O)N4CCCCCC4)cc3)c2-c2nc3ccccc3s2)C1 | 3
CN(C)c1ccc(C2=CC(C3CC3)=C(C#N)C(=C(C#N)C#N)N2)cc1 | 31*
COc1ccc(C(Nc2cc(C)on2)c2c(C)[nH]c3ccccc23)cc1OC (configuration not stated) | 58
O=C(CCCSc1ccccc1)Nc1ccc2ncsc2c1 | 66
COc1ccc(Cl)cc1NC(=O)Cn1cnc2c(sc3nc(C)cc(C)c32)c1=O | 63
Cc1ccc2oc(C(=O)NCc3cccs3)cc2n1 | 64
Cc1nc(-c2cccnc2)sc1-c1ccc(SCC(=O)Nc2ccc3c(c2)OCO3)nn1 | 81
CCSc1nnc(C)c2cnn(-c3ccc(F)cc3)c12 | 61
O=C(COc1ccc([N+](=O)[O-])cc1)Oc1ccc(C(=O)c2ccccc2)cc1 | 56
O=c1c2sc3ccccc3c2[nH]c(=S)n1CC1CCCO1 (configuration not stated) | 57
OC(c1ccccc1)c1nc2ccccc2[nH]1 (configuration not stated) | 60
SMILES | RMI FANCM FP
CCc1cc2c(SCC(=O)Nc3ccccc3[N+](=O)[O-])ncnc2s1 | 60
Cc1ccc(Cl)cc1NC(=O)Cn1c(=O)n(Cc2ccc(F)cc2)c(=O)c2nccnc21 | 69
COc1cccc(CNC(=O)Cn2c(=O)n(Cc3ccccc3Cl)c(=O)c3nccnc32)c1OC | 66
Cc1ccc(S(=O)(=O)Nc2ccc3c(c2)N(C)C(=O)C(C)(C)CO3)cc1C | 67
Cc1c(C)c(C)c(CSCc2n[nH]c(=S)n2-c2cccc(C(F)(F)F)c2)c(C)c1C | 51
O=C(CCS(=O)(=O)c1ccc(F)cc1)Nc1cccc(Cl)c1Cl | 67
O=C(CC1NCCN(Cc2ccccc2)C1=O)N/N=C\c1cc(Cl)cc(Cl)c1O (configuration not stated) | 35*!
COCCN1CCCc2ccc(NS(=O)(=O)c3ccc(F)cc3F)cc21 | 18*
O=c1c2cnn(-c3ccccc3)c2nnn1/N=C\c1ccc([N+](=O)[O-])cc1 | 43
O=C(c1ccc(NS(=O)(=O)c2cccc(Cl)c2)cc1)N1CCCCCC1 | 61
CCOC(=O)c1c(NC(=O)C(C)Sc2ncnc3ccccc23)sc2c1CCCC2 (configuration not stated) | 61
CCOC(=O)c1c(N)sc(C)c1-c1ccccc1 | 52
O=c1[nH]c2c(s1)C(c1ccc(Cl)cc1)C1C3CCC(C3)C1S2 (configuration not stated) | 16*
CSc1nccc(-c2sc(-c3ccc(Cl)cc3)nc2C)n1 | 32*
Cc1cc(C)cc(NC(=O)C(=O)NCC(c2ccc3c(c2)CCCN3C)N2CCCCC2)c1 (configuration not stated) | 65
O=C1C=CC(=NS(=O)(=O)c2ccc(F)cc2)C=C1 | 2*
Cc1occc1-c1nc2s/c(=C\c3ccc(-c4cccc(C(F)(F)F)c4)o3)c(=O)n2n1 | 16*
CC(=O)N1CCc2c(sc(NC(=O)CS(=O)(=O)c3ccc(Cl)cc3)c2C(N)=O)C1 | 15*
O=C(NCc1cccs1)c1n[nH]nc1Nc1ccccc1 | 61
COC(=O)c1sccc1N/C=C(\C#N)C(=O)c1cccc(CSc2ccc(Cl)cc2)c1 | 7*
COCCN1CCC(CNC(=O)C2CCCCC2)CC1 | 70
Cc1ccc2c(c1)Cc1c(nc(-c3ccccc3)nc1SCC(=O)Nc1cccc(C(=O)O)c1)O2 | 14*
COc1cccc(CSc2nc(CC(=O)Nc3ccc(C)c(C)c3)cc(=O)[nH]2)c1 | 64
Cc1cc(=O)oc2cc(O)c(O)cc12 | 10*
CCOC(=O)N1CCN(C(=O)CSc2cn(CCNC(=O)c3c(F)cccc3F)c3ccccc23)CC1 | 61
SMILES | RMI FANCM FP
Cc1ccc(Sc2c(C)nn(C(=O)c3ccco3)c2C)cc1 | 60
O=C(O)c1cccc2c1-c1ccc(I)cc1C2 | 54
O=C(Nc1nccs1)c1cn(-c2ccccc2)nc1-c1cc2ccccc2oc1=O | 62
N#C/C(=C\c1ccc(Cl)c(Cl)c1)c1nc2ccccc2c(=O)[nH]1 | 62
C(=N/Nc1nnc(-c2ccccc2)c(-c2ccccc2)n1)/c1ccncc1 | 56
CSc1ccccc1NC(=O)c1cc2nc(C)ccc2o1 | 58
CCOc1cc(C(=O)Nc2nc3ccc(C(=O)OC)cc3s2)cc(OCC)c1OCC | 64
CCc1ccc(CC(=O)Nc2nc(-c3ccccc3)c(C(=O)c3ccccc3)s2)cc1 | 63
N#CCCSc1ccccc1NC(=O)c1ccc(Cl)s1 | 59
CC(=O)c1cccc(N2C(=O)c3cccc([N+](=O)[O-])c3C2=O)c1 | 29*
CCC(C)(C)C1CCc2oc3c(cc(NS(=O)(=O)c4cccc([N+](=O)[O-])c4)c4ccccc43)c2C1 (configuration not stated) | 32*!
Cc1cc(NC(=O)C(=O)c2c[nH]c3ccccc23)n(-c2nc3c(c(=O)[nH]2)CCC3)n1 | 47
NNC(=O)C1C(C(=O)NN)C1c1ccccc1 (configuration not stated) | 58
Cc1cc2cc(CNC(=O)c3ccccc3Br)ccc2n1C | 55
Cc1cc2ncn(CCC(=O)N3CCCCCC3)c2cc1C | 63
S=C(N/N=C\c1[nH]ncc1Br)Nc1ccc(Cl)cc1 | 56
Cc1ccsc1C1C2=C(CCCC2=O)Nc2c1c(=O)n(C)c(=O)n2C (configuration not stated) | 55
N#Cc1ccc(-c2cccnc2)[nH]c1=O | 58
COc1ccc(-c2nc(NC(=O)c3cc(=O)c4ccccc4o3)sc2C)cc1 | 59
O=C(NCc1ccc2c(c1)OCO2)Nc1nc(CSCc2ccc(F)cc2)cs1 | 59
COCc1cc(C)nc2oc(C(=O)c3ccccc3)c(N)c12 | 61
C=C(C)[C@@H]1CC[C@]2(CO)CC[C@]3(C)[C@H](CCC4[C@@]5(C)CC[C@H](O)C(C)(C)C5CC[C@]43C)C12 (some centres not stated) | 51
COc1ccccc1NC(=O)Cc1csc(SCC(=O)Nc2cccc(NC(C)=O)c2)n1 | 65
CCOC(=O)N1CCc2c(sc(NC(=O)CCS(=O)(=O)c3ccccc3)c2C(N)=O)C1 | 69
CCOC(=O)c1[nH]c2c(c1C)C(=O)CCC2 | 59
SMILES | RMI FANCM FP
COc1ccccc1-c1ccc(N2CCN(S(=O)(=O)Cc3ccccc3)CC2)nn1 | 72
COc1cc(Br)cc(C=Nc2ccccc2O)c1O | 56
CC(=O)N1CCc2ccc(NC(=O)c3c(-c4ccccc4Cl)noc3C)cc21 | 66
O=C(NNC(=O)c1cc2c(ccc3ccccc32)oc1=O)c1ccc(S(=O)(=O)N2CCCCCC2)cc1 | 60
CCOC(=O)c1c(-c2ccc(F)cc2)csc1NC(=O)CSc1nnc2scc(-c3ccc(Cl)cc3)n12 | 79
N#CCCn1cc(/C=C/C(=O)OCC(=O)c2ccccc2)c(-c2ccc(F)cc2)n1 | 58
